Values joined by “and” are separate entries in the source; they are usually repeats but may differ in a detail not shown here. Equal entries are not always repeated. Records with an inconclusive call do not appear. Active and inactive are the calls of the source. The call rests on the fitted dose curve; in most records, active means well fitted curve in the direction sought with a large enough effect; inconclusive means small, poorly fitted or top-dose-only effect, or another doubt; inactive means no such curve, though single readings can be large; an effect the other way counts as inactive or inconclusive.
How the values were obtained:
MKL-2 = test: qHTS assay to identify novel small-molecules to repurpose for Merkel cell carcinoma treatment (AID 1296009); details: MCC and control cell lines, CellTiter-Glo viability, 72 h; series mostly up to 46 µM; further: nearly all actives have a fitted effect of over 60% in size; further: potency means the concentration at half of the fitted maximal effect
In short: (§1)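 Cells were incubated with compound for 72 hr at 37 degree celsius before CellTiter-Glo addition. Luminescence was normalized with no-cell wells as full cytotoxicity and DMSO as baseline.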

NIH3T3 = test: as above; details: MCC and control cell lines, CellTiter-Glo viability, 72 h; at 44.8 µM (top of the series) unless noted
In short: as §1

UISO = test: as above; details: MCC and control cell lines, CellTiter-Glo viability, 72 h; series mostly up to 46 µM
In short: as §1

WaGa = test: as above; details: MCC and control cell lines, CellTiter-Glo viability, 72 h; series mostly up to 46 µM
In short: as §1

C33A = test: Primary qHTS to identify gynecologic anti-cancer compounds using libraries of approved drugs and bioactive compounds (AID 1345084); details: Gynecologic cancer cell panel viability, ATPlite luminescence, 48 h; series mostly up to 57.5 µM; further: nearly all actives have a fitted effect of over 55% in size
In short: (§2)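 Cells, 1,000 per well, plated 16 h, then exposed 48 h at 37 C to compounds. Viability by ATPlite luminescence after 15 min at room temperature.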

CASKI = test: as above; details: Gynecologic cancer cell panel viability, ATPlite luminescence, 48 h; series mostly up to 57.5 µM
In short: as §2

Es-2 = test: as above; details: Gynecologic cancer cell panel viability, ATPlite luminescence, 48 h; series mostly up to 57.5 µM
In short: as §2

HeLa = test: as above; details: Gynecologic cancer cell panel viability, ATPlite luminescence, 48 h; series mostly up to 57.5 µM
In short: as §2

Hek293T = test: as above; details: Gynecologic cancer cell panel viability, ATPlite luminescence, 48 h, control line for the selectivity index; series mostly up to 57.5 µM
In short: as §2

JEG-3 = test: as above; details: Gynecologic cancer cell panel viability, ATPlite luminescence, 48 h; series mostly up to 57.5 µM
In short: as §2

OV90 = test: as above; details: Gynecologic cancer cell panel viability, ATPlite luminescence, 48 h; series mostly up to 57.5 µM
In short: as §2

PA-1 = test: as above; details: Gynecologic cancer cell panel viability, ATPlite luminescence, 48 h; series mostly up to 57.5 µM
In short: as §2

SKOV3 = test: as above; details: Gynecologic cancer cell panel viability, ATPlite luminescence, 48 h; series mostly up to 57.5 µM
In short: as §2

Tov-21-G = test: as above; details: Gynecologic cancer cell panel viability, ATPlite luminescence, 48 h; series mostly up to 57.5 µM
In short: as §2

Tov112D = test: as above; details: Gynecologic cancer cell panel viability, ATPlite luminescence, 48 h; series mostly up to 57.5 µM
In short: as §2

[1] = Drug repurposing screens with cells derived from glioblastoma tumor samples (AID 1345199); details: GBM patient neurospheres viability, ATP luminescence, 48 h; further: nearly all actives have a fitted effect of over 40% in size; further: potency means the concentration at half of the fitted maximal effect
In short: (§3)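 Four patient lines of CD133+ GBM neurospheres were screened at several concentrations; hits were retested in those lines plus three slower-growing GBM lines, using 48-hour treatment and ATP-based viability.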

astro = test: as above; details: viability, ATP luminescence, 48 h; series mostly up to 45.9 µM
In short: as §3

CAOV3 = test: Primary qHTS to identify gynecologic anti-cancer compounds using libraries of approved drugs and bioactive compounds (AID 1345084); details: Gynecologic cancer cell panel viability, ATPlite luminescence, 48 h; series mostly up to 57.5 µM; further: nearly all actives have a fitted effect of over 55% in size
In short: as §2

[2] = at 45.9 µM (top of the series), tumour line B
[3] = at 45.9 µM (top of the series), tumour line D
[4] = at 46.1 µM (top of the series), tumour line C
[5] = at 46 µM (top of the series), tumour line A
On the % scale 0 is the no-effect control and ±100 the full control effect.

CN(C)CC[C@@H](c1ccc(Cl)cc1)c1ccccn1
inactive: Potency (MKL-2) | outcome (NIH3T3) | Potency (UISO) | Potency (WaGa) | Potency (C33A) | Potency (CASKI) | Potency (Es-2) | Potency (HeLa) | Potency (Hek293T) | Potency (JEG-3) | Potency (OV90) | Potency (PA-1) | Potency (SKOV3) | Potency (Tov-21-G) | Potency (Tov112D) | activity, negative = cell killing [1, 2] -9.08% | activity, negative = cell killing [1, 3] -26.8% | activity, negative = cell killing [1, 4] -11.4% | Potency (astro)
active: Potency ([1]; tumour line A) 14.1 µM

NC1CCN(c2cccc(Cl)n2)CC1
inactive: Potency (MKL-2) | outcome (NIH3T3) | Potency (UISO) | Potency (WaGa) | Potency (C33A) | Potency (CAOV3) | Potency (CASKI) | Potency (Es-2) | Potency (HeLa) | Potency (Hek293T) | Potency (JEG-3) | Potency (OV90) | Potency (SKOV3) | Potency (Tov-21-G) | Potency (Tov112D) | activity, negative = cell killing [1, 2] -8.95% | activity, negative = cell killing [1, 3] 3.86% | activity, negative = cell killing [1, 4] -16% | Potency (astro)
active: Potency ([1]; tumour line A) 11.2 µM

O=c1[nH]c(=O)c2[nH]c(=O)[nH]c2[nH]1
inactive: activity change, negative = cytotoxicity (MKL-2) 7.3% [at 9.22 µM] | outcome (NIH3T3) inactive [at 9.27 µM] | activity change, negative = cytotoxicity (UISO) -5.4% [at 9.22 µM] | activity change, negative = cytotoxicity (WaGa) -8.78% [at 9.22 µM] | activity change, negative = cytotoxicity (C33A) -3.59% [at 11.6 µM] | activity change, negative = cytotoxicity (CASKI) -0.141% [at 11.6 µM] | activity change, negative = cytotoxicity (Es-2) -0.66% [at 11.6 µM] | activity change, negative = cytotoxicity (HeLa) 4.95% [at 11.6 µM] | activity change, negative = cytotoxicity (Hek293T) 6.53% [at 11.6 µM] | activity change, negative = cytotoxicity (JEG-3) 3.26% [at 11.6 µM] | activity change, negative = cytotoxicity (OV90) 21.7% [at 11.6 µM] | activity change, negative = cytotoxicity (PA-1) 8.45% [at 11.6 µM] | activity change, negative = cytotoxicity (SKOV3) -14.3% [at 11.6 µM] | activity change, negative = cytotoxicity (Tov-21-G) 19.2% [at 11.6 µM] | activity change, negative = cytotoxicity (Tov112D) -0.835% [at 11.6 µM] | activity, negative = cell killing [1, 2] -17.6% and -20.9% | activity, negative = cell killing [1, 3] 16.7% and -10.4% | activity, negative = cell killing [1, 5] -18.4% and -8.7% | activity, negative = cell killing [1, 4] -21% and -10.6% | Potency (astro)

Cc1cc(C(C#N)c2ccc(Cl)cc2)c(Cl)cc1NC(=O)c1cc(I)cc(I)c1O (centres undefined)
inactive: Potency (MKL-2) | outcome (NIH3T3) | Potency (C33A) | Potency (CASKI) | Potency (Es-2) | Potency (HeLa) | Potency (Hek293T) | Potency (JEG-3) | Potency (OV90) | Potency (PA-1) | Potency (SKOV3) | Potency (Tov-21-G) | Potency (Tov112D)
active: Potency (WaGa) 10.6 µM | Potency (astro) 3.98 µM

NC(=O)NC(=O)Cc1ccccc1
inactive: Potency (MKL-2) | Potency (UISO) | Potency (WaGa) | Potency (C33A) | Potency (CAOV3) | Potency (CASKI) | Potency (Es-2) | Potency (HeLa) | Potency (Hek293T) | Potency (JEG-3) | Potency (OV90) | Potency (PA-1) | Potency (SKOV3) | Potency (Tov-21-G) | Potency (Tov112D) | activity, negative = cell killing [1, 2] 5.96% | activity, negative = cell killing [1, 3] 3.38% | activity, negative = cell killing [1, 5] -32.3% | activity, negative = cell killing [1, 4] -5.24% | Potency (astro)

COc1cc(C(=O)N2CCOCC2)cc(OC)c1OC
inactive: Potency (MKL-2) | outcome (NIH3T3) | Potency (UISO) | Potency (WaGa) | Potency (C33A) | Potency (CASKI) | Potency (Es-2) | Potency (HeLa) | Potency (Hek293T) | Potency (JEG-3) | Potency (OV90) | Potency (PA-1) | Potency (SKOV3) | Potency (Tov-21-G) | Potency (Tov112D) | activity, negative = cell killing [1, 2] 8.47% and -7.54% | activity, negative = cell killing [1, 3] 3.68% and -23% | activity, negative = cell killing [1, 5] -14.2% | activity, negative = cell killing [1, 4] -7.33% and -2.64% | Potency (astro)

C[C@H]1O[C@H](O[C@H]2[C@H](O)[C@@H](O)[C@@H](O[C@H]3[C@H](O)[C@@H](O)[C@H](O)O[C@@H]3CO)O[C@@H]2CO)[C@H](O)[C@@H](O)[C@@H]1N[C@H]1C=C(CO)[C@@H](O)[C@H](O)[C@H]1O
inactive: Potency (MKL-2) | outcome (NIH3T3) | Potency (UISO) | Potency (WaGa) | Potency (C33A) | Potency (CAOV3) | Potency (CASKI) | Potency (Es-2) | Potency (HeLa) | Potency (Hek293T) | Potency (JEG-3) | Potency (OV90) | Potency (PA-1) | Potency (Tov-21-G) | Potency (Tov112D) | activity, negative = cell killing [1, 2] -6.62% | activity, negative = cell killing [1, 3] 5.79% | activity, negative = cell killing [1, 4] -10.2% | Potency (astro)

CCN(CC)CCOC(=O)C1(C2CCCCC2)CCCCC1
inactive: Potency (MKL-2) | Potency (UISO) | Potency (WaGa) | Potency (C33A) | Potency (CAOV3) | Potency (CASKI) | Potency (Es-2) | Potency (HeLa) | Potency (Hek293T) | Potency (JEG-3) | Potency (OV90) | Potency (PA-1) | Potency (SKOV3) | Potency (Tov-21-G) | Potency (Tov112D)

C/C(=C(\CCOP(=O)(O)O)SC(=O)c1ccccc1)N(C=O)Cc1cnc(C)nc1N
inactive: activity change, negative = cytotoxicity (MKL-2) 12.5% [at 4.84 µM] | outcome (NIH3T3) inactive [at 4.96 µM] | activity change, negative = cytotoxicity (UISO) 22.4% [at 4.84 µM] | activity change, negative = cytotoxicity (WaGa) 24.3% [at 4.84 µM] | activity change, negative = cytotoxicity (C33A) 4.02% [at 6.55 µM] | activity change, negative = cytotoxicity (CAOV3) -0.0932% [at 6.55 µM] | activity change, negative = cytotoxicity (CASKI) 2.61% [at 6.55 µM] | activity change, negative = cytotoxicity (Es-2) -4.63% [at 6.55 µM] | activity change, negative = cytotoxicity (HeLa) 3.42% [at 6.55 µM] | activity change, negative = cytotoxicity (Hek293T) -6.19% [at 6.55 µM] | activity change, negative = cytotoxicity (JEG-3) -14.5% [at 6.55 µM] | activity change, negative = cytotoxicity (PA-1) 12.8% [at 6.55 µM] | activity change, negative = cytotoxicity (SKOV3) 16.3% [at 6.55 µM] | activity change, negative = cytotoxicity (Tov-21-G) 4.62% [at 6.55 µM] | activity change, negative = cytotoxicity (Tov112D) 5.69% [at 6.55 µM] | activity, negative = cell killing ([1]; at 20 µM (top of the series), tumour line C) -2.37% | activity, negative = cell killing ([1]; at 21.2 µM (top of the series), tumour line B) 1.9% | activity, negative = cell killing ([1]; at 21.2 µM (top of the series), tumour line D) -14.8% | activity, negative = cell killing ([1]; at 21.3 µM (top of the series), tumour line A) -14% | Potency (astro)
